In PubChem BioAssay (EPA / NIEHS) one finds outcome data, which are given here for 38 molecules.

The structures appear in SMILES notation. Active and inactive are the calls of the source. The calls were made as follows: active = hit-call score of the fitted dose curve at least 0.9, where 1 is the maximum; inactive = score below 0.9.

Sequence of Transcription factor E2F1 (Homo sapiens) (Q01094 whole entry, looked up): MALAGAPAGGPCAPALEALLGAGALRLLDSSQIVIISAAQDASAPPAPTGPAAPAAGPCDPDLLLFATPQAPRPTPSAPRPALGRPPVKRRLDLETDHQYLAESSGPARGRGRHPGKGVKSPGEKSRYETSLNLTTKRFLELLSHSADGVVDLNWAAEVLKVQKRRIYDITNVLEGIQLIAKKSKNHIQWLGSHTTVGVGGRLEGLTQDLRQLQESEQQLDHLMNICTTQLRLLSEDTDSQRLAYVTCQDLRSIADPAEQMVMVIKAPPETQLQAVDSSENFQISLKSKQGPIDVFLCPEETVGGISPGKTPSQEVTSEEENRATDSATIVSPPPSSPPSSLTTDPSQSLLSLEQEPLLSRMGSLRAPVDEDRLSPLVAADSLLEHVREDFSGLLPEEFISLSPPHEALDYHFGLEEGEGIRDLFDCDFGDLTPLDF

The target of this test is Transcription factor E2F1 (Homo sapiens) (UniProt Q01094). In words: ATG_E2F_CIS: Attagene CIS-FACTORIAL HepG2 Assay for human E2F Transcription Factor 1 (AID 2282935). The conditions noted are these: HepG2 Attagene cis-reporter, E2F reporter RNA transcripts; actives raise or lower the signal. Summed up:
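Fluorescent RT-PCR products, digested with HpaI for 2 h at 37 C, are separated by capillary electrophoresis. Source RNA comes from transfected HepG2 cultures treated for 24 h.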
For the molecule `CCOC(=O)CC(C)O` (stereo not drawn), the molecule was classed as inactive. Regarding `CCCC(=O)OCCc1ccccc1`, the call was inactive. Next, `CC1(C)O[C@@H]2[C@@H](CO[C@@]3(COS(N)(=O)=O)OC(C)(C)O[C@@H]23)O1`: “inactive”.

Turning to `[Cl][Au]([Cl])[Cl]`, the molecule was classed as inactive. Next, `CCCCCC(C=O)=Cc1ccccc1`: “inactive”; `C=CC(C)C#N` (stereo not drawn): “inactive”; `C[C@H]1O[C@@H](O[C@H]2[C@@H](O)C[C@H](O[C@H]3[C@@H](O)C[C@H](O[C@H]4CC[C@@]5(C)[C@H](CC[C@@H]6[C@@H]5C[C@@H](O)[C@]5(C)[C@@H](C7=CC(=O)OC7)CC[C@]65O)C4)O[C@@H]3C)O[C@@H]2C)C[C@H](O)[C@@H]1O`: “inactive”. With `ClC(c1ccccc1)(c1ccccc1)c1ccccc1`, the molecule was called inactive.

On to `O=c1c(O)c(-c2ccc(O)cc2)oc2cc(O)cc(O)c12`, for which the outcome was inactive. Next, `CN1CCOCC1`: “inactive”; `CC/C=C\CC/C=C/CO`: “inactive”; `CS(=O)(=O)c1ccc(C2=C(c3ccccc3)C(=O)OC2)cc1`: “inactive”.

On to `CC1C2CC(CC2C2CCCC(O)C2)C1(C)C` (stereo not drawn), for which the molecule was called inactive.

Regarding `COC(=O)Nc1ccc(Cl)c(Cl)c1`, the molecule was classed as inactive. Turning to `CC(O)C1CCCCC1` (stereo not drawn), the call was inactive.

For `Oc1c(Cl)cc(Cl)c(Cl)c1Cc1c(O)c(Cl)cc(Cl)c1Cl`, the molecule was called inactive. With `N#Cc1ccc(CC(=O)c2cccc(C(F)(F)F)c2)cc1`, the call was inactive. For `COS(=O)(=O)O`, the outcome was inactive.

`CCCCCCOC(=O)CCC`: the result was inactive. For `COC(C)(C)CCCC(C)CC=O` (stereo not drawn), the outcome was inactive. As to `CSCCC=O`, the call was inactive. As to `Brc1ccc(Br)c(Br)c1`, the molecule was called inactive. With `Cc1cc(C)nc(NS(=O)(=O)c2ccc(N)cc2)n1`, the result was inactive. Regarding `CCOCCOCCOCC`, the outcome was inactive. With `C=C1C[C@]23C[C@@]1(O)CC[C@H]2[C@@]12C=C[C@H](O)[C@@](C)(C(=O)O1)[C@H]2[C@@H]3C(=O)O`, the call was inactive. As to `OCc1cccc(Oc2ccccc2)c1`, the call was inactive.

As to `C=CCN(CC=C)CC=C`, the call was inactive. With `CC(C)(N=C=O)c1cccc(C(C)(C)N=C=O)c1`, the molecule was called inactive.

Turning to `C[Si]1(C)O[Si](C)(C)O[Si](C)(C)O1`, the molecule was called inactive. Next, `CCOc1ccccc1O`: “inactive”. For the molecule `Cc1cc(=O)oc2cc(N(C)C)ccc12`, the molecule was classed as inactive. Next, `CCCCOCC`: “inactive”; `C1CCCCC1`: “inactive”; `CC1=CC[C@@]23C[C@@H]1C(C)(C)[C@@H]2CC[C@H]3C`: “inactive”. On to `O=C1NC2NC(=O)NC2N1` (stereo not drawn), for which the molecule was classed as inactive. For the molecule `Nc1ccc(NCCO)c([N+](=O)[O-])c1`, the molecule was classed as inactive. Regarding `CC(C)(CO)[C@@H](O)C(=O)NCCC(=O)O`, the outcome was inactive. `C[Si](C)(C)O[Si](C)(C)C`: the call was inactive.
